Screening results from PubChem.
GLS inh – glutaminase GLS (human) inhibition; AID 624170; Potency, µM (top dose mostly 45.5 µM), for the others: at the top dose activity change, negative = inhibition, hits mostly inhibitors; 410,000 compounds, 0.21% hits; GLS enzymatic activity, qHTS titration; O94925; further: on the % scale 0 is the no-effect control and ±100 the full control effect
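hKGA; 45 mM KH2PO4 pH 8.2 + 0.02% Tween-20; cpd via pin tool; 1 mM Gln soln; GluOx/HRP/Amplex Red; RT 30 min; fluor. t0 & final.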
L3MBTL1 block – inhibitors of human L3MBTL1; 230,000 compounds, 0.66% hits; Potency, µM (top dose mostly 57.1 µM), for inactives: top-dose activity, negative = inhibition, usual class: inhibitors; AlphaScreen L3MBTL1–H3K9me1 peptide binding; further: on the % scale 0 is the no-effect control and ±100 the full control effect; nearly all actives have a fitted effect of over 60% in size
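Displacement of a biotinylated histone H3(1-15) peptide monomethylated at Lys9 (75 nM) from L3MBTL1 (50 nM) was measured by AlphaScreen after a 30 min room-temperature compound incubation; cefsulodin titration served as intraplate control.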
HP1b binding inh – inhibitors of HP1-beta chromodomain binding to methylated histone tails | 390,000 compounds, 0.56% hits | AID 540317 | Potency, µM (titrated, usually from 114 µM), without a hit: top-dose activity change, negative = inhibition, usual class: inhibitors | AlphaScreen HP1-beta / biotin-H3K9me3 peptide binding | P83916; further: nearly all actives have a fitted effect of over 70% in size
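Compound inhibition of the preformed complex between 50 nM HP1-beta and 50 nM biotinylated H3K9me3 peptide was read by AlphaScreen. Buffer was PBS pH 7.4 with 0.01% Tween-20. Incubations ran 30 min at room temperature, with 10 ug/mL donor/acceptor beads.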
G9a inh – blocks human histone lysine methyltransferase G9a | Potency, µM (series often up to 102 µM), inactives show at the top dose activity, negative = inhibition, hits mostly inhibitors | Q96KQ7 | AID 504332 | G9a H3K9 monomethylation, AlphaScreen, 2 h | 350,000 compounds, 8.8% hits; further: on the % scale 0 is the no-effect control and ±100 the full control effect; nearly all actives have a fitted effect of over 75% in size
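Readings reflect AlphaScreen signal from monomethyl-H3K9 antibody detection. HMT at 20 nM; substrate b-H3K9 500 nM; cofactor SAM 20 uM; 2 h RT reaction; compounds tested as titrations in qHTS with 15 min preincubation.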
BAZ2B inh – inhibitors of human BAZ2B bromodomain. 360,000 compounds, 4.4% hits. Q9UIF8. AID 504333. AlphaScreen BAZ2B-H3K14Ac peptide displacement. Potency, µM (highest dose often 114 µM), for the others: top-dose activity change, negative = inhibition, hits mostly inhibitors; further: on the % scale 0 is the no-effect control and ±100 the full control effect; nearly all actives have a fitted effect of over 60% in size
Target sequence (Q9UIF8 whole entry, looked up): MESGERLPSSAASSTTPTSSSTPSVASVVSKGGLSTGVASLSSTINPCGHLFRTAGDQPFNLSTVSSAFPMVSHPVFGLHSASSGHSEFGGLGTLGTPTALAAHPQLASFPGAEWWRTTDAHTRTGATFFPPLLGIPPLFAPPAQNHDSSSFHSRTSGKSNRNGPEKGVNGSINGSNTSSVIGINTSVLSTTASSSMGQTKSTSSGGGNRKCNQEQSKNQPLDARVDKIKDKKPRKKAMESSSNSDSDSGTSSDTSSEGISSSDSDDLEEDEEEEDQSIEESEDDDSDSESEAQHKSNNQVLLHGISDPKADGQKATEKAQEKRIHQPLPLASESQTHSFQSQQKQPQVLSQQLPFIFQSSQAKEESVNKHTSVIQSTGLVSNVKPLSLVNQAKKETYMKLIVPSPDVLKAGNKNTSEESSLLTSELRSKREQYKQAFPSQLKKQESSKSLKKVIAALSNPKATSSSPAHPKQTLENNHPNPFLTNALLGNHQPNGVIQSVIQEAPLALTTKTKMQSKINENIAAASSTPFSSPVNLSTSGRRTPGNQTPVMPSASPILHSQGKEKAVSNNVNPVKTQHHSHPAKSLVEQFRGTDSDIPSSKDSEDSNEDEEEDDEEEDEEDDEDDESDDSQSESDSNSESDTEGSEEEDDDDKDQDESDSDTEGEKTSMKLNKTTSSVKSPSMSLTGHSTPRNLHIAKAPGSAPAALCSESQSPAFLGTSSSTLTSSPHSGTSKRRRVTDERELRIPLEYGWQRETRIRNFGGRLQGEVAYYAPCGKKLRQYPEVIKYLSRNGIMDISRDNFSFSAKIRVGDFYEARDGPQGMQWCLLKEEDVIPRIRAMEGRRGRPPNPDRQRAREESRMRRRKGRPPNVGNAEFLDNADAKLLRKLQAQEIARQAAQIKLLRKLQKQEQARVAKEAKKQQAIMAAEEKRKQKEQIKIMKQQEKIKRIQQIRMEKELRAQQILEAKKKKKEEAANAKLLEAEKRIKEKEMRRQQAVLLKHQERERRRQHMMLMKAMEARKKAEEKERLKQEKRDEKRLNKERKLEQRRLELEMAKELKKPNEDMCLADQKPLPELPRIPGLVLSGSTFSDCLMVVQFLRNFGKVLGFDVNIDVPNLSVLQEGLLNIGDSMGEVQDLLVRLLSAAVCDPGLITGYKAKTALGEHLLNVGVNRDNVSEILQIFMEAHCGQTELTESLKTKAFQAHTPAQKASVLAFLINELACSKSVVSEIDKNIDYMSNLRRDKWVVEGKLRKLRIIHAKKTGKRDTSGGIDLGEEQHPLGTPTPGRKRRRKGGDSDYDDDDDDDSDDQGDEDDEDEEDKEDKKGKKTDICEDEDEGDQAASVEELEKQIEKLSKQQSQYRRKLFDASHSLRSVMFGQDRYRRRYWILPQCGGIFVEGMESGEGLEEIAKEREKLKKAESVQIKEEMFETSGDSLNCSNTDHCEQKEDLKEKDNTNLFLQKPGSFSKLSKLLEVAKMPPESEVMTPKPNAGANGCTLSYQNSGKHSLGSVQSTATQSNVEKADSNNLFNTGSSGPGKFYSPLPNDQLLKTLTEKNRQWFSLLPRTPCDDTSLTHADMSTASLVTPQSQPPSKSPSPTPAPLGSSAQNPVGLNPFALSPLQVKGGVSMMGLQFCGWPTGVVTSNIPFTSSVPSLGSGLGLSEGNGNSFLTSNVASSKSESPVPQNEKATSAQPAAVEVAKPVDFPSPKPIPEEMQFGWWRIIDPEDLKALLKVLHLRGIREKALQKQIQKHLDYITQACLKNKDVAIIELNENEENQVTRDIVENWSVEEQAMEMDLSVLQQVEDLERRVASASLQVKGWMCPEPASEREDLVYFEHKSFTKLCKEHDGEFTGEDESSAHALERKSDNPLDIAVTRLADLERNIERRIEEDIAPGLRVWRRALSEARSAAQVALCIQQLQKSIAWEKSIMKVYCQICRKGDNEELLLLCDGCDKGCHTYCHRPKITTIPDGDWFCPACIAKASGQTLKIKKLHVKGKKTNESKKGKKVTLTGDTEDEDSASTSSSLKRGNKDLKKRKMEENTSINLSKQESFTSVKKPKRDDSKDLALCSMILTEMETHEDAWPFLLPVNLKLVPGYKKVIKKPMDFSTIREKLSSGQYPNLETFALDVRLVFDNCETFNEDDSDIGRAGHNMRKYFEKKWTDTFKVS
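Compounds, titrated to a top concentration of 110 uM, were incubated 30 min at room temperature with preformed BAZ2B/acetyl-K14 H3 peptide complex (50 nM each). Proximity signal was measured by AlphaScreen after 20 min with beads.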
JMJD2A Tudor – inhibitors of human JMJD2A Tudor domain; O75164; AlphaScreen JMJD2A-Tudor / H3K4me3 peptide binding; Potency, µM (series often up to 114 µM), for the others: at the top dose activity change, negative = inhibition, hits mostly inhibitors; 390,000 compounds, 4.4% hits; further: on the % scale 0 is the no-effect control and ±100 the full control effect; nearly all actives have a fitted effect of over 50% in size
* marks the source's active call; other numbers are inactive results; ? = inconclusive; nt = not tested or not shown; [ ] = remark or other dose. Hits are enriched below; roughly 10% of the tested compounds scored in any of these assays. The call rests on the fitted dose curve; in most records, active means well fitted curve in the direction sought with a large enough effect; inconclusive means small, poorly fitted or top-dose-only effect, or another doubt; inactive means no such curve, though single readings can be large; an effect the other way counts as inactive or inconclusive. Potency means the concentration at half of the fitted maximal effect.

SMILES | GLS inh | L3MBTL1 block | HP1b binding inh | G9a inh | BAZ2B inh | JMJD2A Tudor
Cc1ccc(/C=N\NC(=O)Cc2cccn2C)o1 | 9% | nt | 8% | 28µM* | nt | -3%[57.1 µM]
O=C(c1cc(-c2ccc(Br)cc2)n[nH]1)N1CCN(S(=O)(=O)c2ccc(Br)s2)CC1 | 4% | nt | 25% | 10%[59 µM] | -2% | -11%
CC(C)SCCCOc1ccc(C(C)(C)C)cc1 | 5% | nt | 108% | 40% | 11% | 41%
Oc1ccc(CN2CCN(c3ccccc3)CC2)c2cccnc12 | -6% | 0% | 22% | 3.2µM* | ? | -31%
COc1cccc(N2CCN(C(=O)c3nc(-c4ccc(Cl)cc4)n4c3CCCCC4)CC2)c1 | 13% | nt | ? | 18µM* | 28µM* | 40µM*
CCCCNC(=O)CCCn1c(=S)[nH]c2cc3c(cc2c1=O)OCO3 | -10% | -2% | 41% | -22%[59 µM] | 9% | -15%
CCN1C(=O)c2ccccc2Sc2ccc(NC(=O)Nc3cccc([N+](=O)[O-])c3C)cc21 | 6% | nt | 13%[57 µM] | 0%[59 µM] | 1% | -21%
Cc1ccc(-c2nc(Nc3ccc(N4CCOCC4)cc3)c3ccccc3n2)cc1 | -25% | -13% | ? | nt | 32µM* | 40µM*
O=c1c(C=Nc2ccc(Cl)cc2)c[nH]n1-c1cccc(Cl)n1 | 0% | 6% | 18% | -17%[12.7 µM] | -6% | 25µM*
Cc1ccccc1C(=O)/C(C#N)=N/Nc1c(C)n(C)n(-c2ccccc2)c1=O | -1% | -19% | 19% | -6%[59 µM] | 50µM* | 50µM*
Cc1nn(CC(=O)NCc2ccc(OC(C)C)cc2)c(=O)c2c(C)n(-c3ccc(Cl)cc3)nc12 | -4% | nt | 10%[57 µM] | 16%[59 µM] | 6% | -13%
C(=N\n1cnnc1)/c1cccs1 | 18% | nt | 29% | 12%[12.7 µM] | 12% | -13%
CC(=O)Nc1ccc(S(=O)(=O)NC2=C(N3CCN(C)CC3)C(=O)c3ccccc3C2=O)cc1 | 44% | nt | 0%[57 µM] | 50µM* | 32µM* | -25%
CCC(=O)N1CCc2cc(Br)cc(S(=O)(=O)N3CCCC(C(=O)Nc4cccc(Cl)c4C)C3)c21 (stereo not given) | -3% | nt | 36% | 2%[59 µM] | 0% | -19%
C=CCn1c(SCC(=O)Nc2nc(C)cs2)nnc1C(C)NC(=O)c1ccccc1Cl (stereo not given) | 6% | -3% | 19% | ? | -6% | 89µM*
CSc1nnc(-c2ccc(NC(N)=S)cc2)o1 | -7% | -2% | 30% | 3% | -15% | -18%
Cc1cc(OCCCCNC(C)C)cc(C(C)C)c1 | 7% | 12% | ? | 28µM* | ? | 18µM*
CCOC(=O)COc1cc(C)c(Cl)cc1C(=O)c1ccn2nc(-c3ccc(OC)cc3)cc2n1 | 8% | nt | 18% | -32%[59 µM] | -15% | -7%
C=CCC(C=C)S(=O)(=O)c1ccc(C)cc1 (stereo not given) | 5% | nt | 49% | -25%[59 µM] | 1% | 3%
COc1cc2c(-c3ccc(C)cc3)nc3c(c(C)nn3-c3ccccc3)c2cc1OC | 3% | nt | 48% | 22%[59 µM] | 0% | 8%
COc1cc(-c2nc(Cn3nnc(C(=O)Nc4ccc(C)cc4C)c3C)c(C)o2)cc(OC)c1OC | -1% | nt | 10% | -15%[59 µM] | -5% | -7%
O=C(NCCO)c1cc2cc(Cl)cc(Cl)c2oc1=O | ? | nt | ? | 3.2µM* | -25% | -24%
Cn1cccc1/C=N/NC(=O)c1cccs1 | 20% | nt | 15% | 16% | -35% | -9%
C#CCOCCOCCOCCNc1nc(N2CCN(C(=O)[C@H]([C@@H](C)CC)n3cc([C@@H](N)CC(C)C)nn3)CC2)nc(N2CCN(C(=O)[C@H]([C@@H](C)CC)n3cc([C@@H](N)CC(C)C)nn3)CC2)n1 | 0% | -1% | 6% | ? | 79µM* | ?
CC(C)NC(=O)CSc1cn(CC(=O)N2CCCCCC2)c2ccccc12 | 2% | nt | -8% | -1%[59 µM] | -10% | -23%
SMILES | GLS inh | L3MBTL1 block | HP1b binding inh | G9a inh | BAZ2B inh | JMJD2A Tudor
COc1cc(CNC(C)(C)CO)ccc1OCC(=O)NC(C)(C)C | 3% | 10% | 40% | -2%[59 µM] | 3% | -2%[57.1 µM]
COc1cc2nc(=S)n3[nH]c(CCn4nc(C)cc4C)nc3c2cc1OC | ? | nt | 0% | 1µM* | 5% | -23%
FC(F)(F)c1ccccc1NC(=S)Nc1cccc2cnccc12 | 0% | 1% | ? | 35µM* | ? | -28%
Nc1cc2c(cc1C(=O)c1ccc(Cl)cc1)OCCO2 | 13% | nt | -56% | 45µM* | 35µM* | 50µM*
Cn1c(CN2CCCCC2)c(C#N)c2ccccc21 | -2% | 2% | 31% | 28µM* | 6% | 7%
CCCC(C)c1nnc(NC(=O)c2cc(C(=O)OC)cc([N+](=O)[O-])c2)s1 (stereo not given) | -16% | -2% | -59% | 8.9µM* | -6% | ?
COc1cccc(C(=O)NCC(c2ccc(N(C)C)cc2)N2CCOCC2)c1OC (stereo not given) | 51% | nt | 44% | -4%[59 µM] | 1% | -21%
CCOC(=O)C1=C(C)NC2=C(C(=O)C(C(=O)OC)C(C)C2)C1c1ccc(OC)c(O)c1 (stereo not given) | 27% | 4% | 18% | 17%[0.0925 µM] | 5% | 39%
CCN1CCN(C(=O)CS(=O)Cc2nc(-c3ccc(OC)cc3)oc2C)CC1 (stereo not given) | -8% | nt | nt | 71µM* | -5% | -5%
Cc1ccc(-c2nnc(SCC(=O)Nc3cccnc3Cl)n2N)cc1 | -6% | -2% | 54% | nt | nt | -5%
COC(=O)CC1C(=O)NCCN1C(=O)CSc1nnc(Nc2ccc(OC)cc2)s1 (stereo not given) | -6% | nt | 40% | -33%[0.0925 µM] | -2% | -3%
CNc1nc(-c2c(C)[nH]c3ccc(OC)cc23)cs1 | 15% | nt | -3% | 40µM* | 50µM* | ?
O=C(NCCCn1ccnc1)/C(=C/c1ccc(F)cc1)NC(=O)c1ccccc1 | 2% | nt | 9% | 10% | 71µM* | -9%
COc1cc(/C=N/NC(=O)C(C)Nc2n[nH]c(=O)[nH]c2=O)cc(OC)c1O (stereo not given) | 3% | 8% | -14% | 35µM* | -6% | -15%
O=C(NCc1ccccc1)c1ccc2nc(-c3ccco3)c(-c3ccco3)nc2c1 | -20% | nt | -94% | 1.8µM* | 50µM* | 20µM*
O=C(Nc1ccccc1N1CCCC1)C1CCN(C(=O)c2ccc(F)cc2)CC1 | 28% | 3% | 3% | 50µM* | 7% | -19%
Cc1cccc(Oc2ccc(NC(=O)C3CC=CCC3C(=O)O)cc2)c1 (stereo not given) | -3% | -9% | 20% | 45µM* | ? | ?
